Measles inh: inhibitors of measles virus growth in infected cells; 0.1% of 33,000 active; infected Vero cells, GFP fluorescence, 64 h; hits give low values; z-score (concentration not given with the values); in the data active = z-score below about -3
* marks the source's active call; other numbers are inactive results. Shown is part of a subset that was picked to be rich in hits.

SMILES	Measles inh
COc1ccc(N=c2scc(-c3ccc(Br)cc3)n2CCO)cc1	-1.25
CCN(CC)CCCNc1ncnc2sc3c(c12)CCCC3	0.24
CC1(C)C(=O)N(Cc2ccc([N+](=O)[O-])cc2)c2ccccc2N1C(=O)c1ccc(Br)cc1	-0.47
COc1ccc(S(=O)(=O)N(CC(=O)Nc2cccc(C)c2)c2ccc(C)cc2)cc1	-0.59
O=C(COC(=O)c1ccc2c(c1)C(=O)N(c1ccc([N+](=O)[O-])cc1)C2=O)c1ccccc1	0.42
O=C(CSc1nc(NC2CCCCC2)c2ccccc2n1)c1ccc(F)cc1	0.53
COc1cc(C(=O)c2ccccc2)c([N+](=O)[O-])cc1OC	-3.04*
COc1ccc([N+](=O)[O-])cc1NC(=O)c1cccc(F)c1	-5.24*
Cc1noc(C)c1S(=O)(=O)Nc1ccc(C(=O)Nc2ccc(C(C)C)cc2)cc1	-3.69*
CCN(Cc1ccccc1)S(=O)(=O)c1cc(Br)cc2c1N(C(C)=O)CC2	-5.58*
c1ccc(CNc2ncnc3c2sc2nc(-c4ccco4)c4c(c23)CCCC4)cc1	1.47
Cc1ccc(Cn2c(SCC(=O)c3ccc(F)cc3)nc3ccsc3c2=O)cc1	-0.75
COc1ccc(Cn2c(SCC(N)=O)nc3ccc(N4CCOCC4)cc3c2=O)cc1	-0.68
CCc1ccccc1NS(=O)(=O)c1ccc2[nH]cc(C(=O)NC3CCCC3)c(=O)c2c1	-0.66
Cc1cccc(-n2nc3c(c2NC(=O)c2cc(Cl)ccc2[N+](=O)[O-])CSC3)c1C	-2.35
CSc1nc(N)nc(SCc2ccc(F)cc2)c1C#N	-0.08
CC1CCC(C(=O)NC(C(=O)NCc2ccccn2)C(C)C)CC1 (centres undefined)	-3.08*
CC1CCN(S(=O)(=O)N2CCC(C(=O)NCc3ccccn3)CC2)CC1	0.27
O=C(NC1CCCCC1)c1ccc2c(=O)n(-c3ccc(F)cc3)c(=S)[nH]c2c1	0.47
CCn1c(=N)c(C(=O)NCCc2ccccc2)cc2c(=O)n3ccccc3nc21	0.69
Cc1nc2sc3c(c2c(=O)[nH]1)CCC3	0.5
CCOC(=O)Cc1ccc(N(Cc2ccccc2)S(=O)(=O)c2ccc(F)c(C)c2)cc1	0.1
CCOC(=O)c1cnc2c(C)cc(Cl)cc2c1Nc1cccc(Cl)c1	-0.09
CCCOc1cccc(C(=O)Nc2ccc(-c3nc4ccccc4[nH]3)cc2)c1	-1.66
CCOC(=O)c1c(C)n(C)c2c1cc(OC(=O)c1ccccc1F)c1ccccc12	1.4
SMILES	Measles inh
CCn1cc(C(=O)N2CCOCC2)c(=O)c2cc(S(=O)(=O)N3CCOCC3)ccc21	-0.45
CCN(CC)S(=O)(=O)N1CCC(C(=O)NC2CC2)CC1	-0.69
COc1ccc([N+](=O)[O-])cc1NC(=O)c1ccccc1OC(C)=O	-0.32
COc1ccc(NC(=O)c2c(NCc3ccncc3)sc3c2CCCC3)c(OC)c1	-0.73
CCOc1ccc(C2=Nn3c(nnc3-c3ccc(Br)cc3)SC2)cc1	-0.48
Cc1cc(C)nc(NS(=O)(=O)c2ccc(Br)cc2)n1	-3.09*
O=C(NC1CCCCCC1)c1c[nH]c2ccc(S(=O)(=O)N3CCc4ccccc43)cc2c1=O	-3.19*
CC(=O)NC(c1ccc(C)cc1)c1cc([N+](=O)[O-])c2cccnc2c1O (centres undefined)	-3.4*
O=S(=O)(Nc1cccc(C(F)(F)F)c1)c1cnc[nH]1	0.38
CCc1nnc(NC(=O)c2ccc(C)c([N+](=O)[O-])c2)s1	0.07
C=C1CSc2nc(=O)c3c4c(sc3n21)CCC4	-3.1*
CCN(c1ccccc1)S(=O)(=O)c1ccc2[nH]cc(C(=O)NC3CCCCC3)c(=O)c2c1	-2.07
COc1ccc2[nH]c3c(N4CCOCC4)ncnc3c2c1	-0.07
COc1ccc(-c2cc(=O)[nH]c(Sc3c(-c4ccccc4)c4cc(Cl)ccc4[nH]c3=O)n2)cc1	-3.28*
COc1ccccc1NC(=O)c1cccc([N+](=O)[O-])c1	-0.86
COC(=O)c1ccccc1N1C(=O)C2C3c4ccccc4C(C)(c4ccccc43)C2C1=O (centres undefined)	-0.88
CC(=O)c1ccc(NC(=O)c2ccc(NS(=O)(=O)c3c(C)noc3C)cc2)cc1	-0.94
COc1ccc(N2C(=O)c3ccc(C(=O)OCC(=O)c4cccc([N+](=O)[O-])c4)cc3C2=O)cc1	-5.03*
O=c1[nH]c2ccc(Cl)cc2c(-c2ccccc2)c1SCCO	-0.29
COCCCNC(=O)COc1ccc2c(c1)C(=O)CC(C)(C)O2	0.67
CC1=C(C(=O)OCCc2ccccc2)C(c2cccc3ccccc23)C2=C(CC(C)(C)CC2=O)N1 (centres undefined)	0.68
COc1ccc(CC(=O)Nc2ccc(S(=O)(=O)Nc3nc(C)cc(C)n3)cc2)cc1	1.53
COc1cccc(NC(=O)C2CCC(CNS(=O)(=O)c3ccc(Br)s3)CC2)c1 (centres undefined)	-0.71
CC1=C(C(=O)Nc2cccc(C(F)(F)F)c2)C(c2cccc(Br)c2)C2=C(CCCC2=O)N1 (centres undefined)	-0.03
CC(=O)c1ccc(C(=O)Nc2ccc(-c3ccc(NC(=O)c4ccc(C(C)=O)cc4)c(C)c3)cc2C)cc1	0.04
CCc1ccccc1Nc1ncnc2c1cnn2-c1ccc(OC)cc1	-0.22
